{"source": "PubChem BioAssay", "note": "Entries with a potency or affinity are not part of this list. Active and inactive are the calls of the source. No rule for the calls is given here."}
{"molecular_target": "Plasmodium falciparum protein kinase 6 (PK6, PF3D7_1337100) (UniProt Q8IDW1)", "sequence (Q8IDW1 1-305)": "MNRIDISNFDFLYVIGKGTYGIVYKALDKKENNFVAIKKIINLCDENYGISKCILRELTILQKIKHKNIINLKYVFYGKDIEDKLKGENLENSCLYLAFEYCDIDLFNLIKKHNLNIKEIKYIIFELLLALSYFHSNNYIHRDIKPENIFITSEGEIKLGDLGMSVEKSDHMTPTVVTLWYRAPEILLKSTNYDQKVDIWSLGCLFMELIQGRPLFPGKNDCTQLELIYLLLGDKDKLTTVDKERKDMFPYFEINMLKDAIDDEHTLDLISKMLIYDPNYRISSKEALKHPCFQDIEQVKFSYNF", "experiment": "PfPK6 kinase inhibitors, biochemical, TCAMS library (AID 1159586)", "conditions": "recombinant PfPK6, Kinase-Glo ATP depletion luminescence"}
{"smiles": "C[C@@H]1CC[C@H](NC(=O)[C@H](CC2CCCC2)NC(=O)N2CCNCC2)C(=O)CN1S(=O)(=O)c1ccccn1", "outcome": "inactive"}
{"smiles": "O=C(Nc1cccc(C(F)(F)F)c1)c1cccc(S(=O)(=O)NCC2CCN(CC3CCCCC3)CC2)c1", "outcome": "inactive"}
{"smiles": "CCc1cn2c3c(cc(C(=O)N[C@@H](Cc4ccccc4)[C@H](O)CNC(C)C)cc13)N(C)S(=O)(=O)C2", "outcome": "inactive"}
{"smiles": "O=C(NCCc1cccc(F)c1)c1ccc(N2CCN(c3ccncc3)CC2)cn1", "outcome": "inactive"}
{"smiles": "CCc1cn2c3c(cc(C(=O)N[C@@H](Cc4ccccc4)[C@H](O)CNC4CC4)cc13)N(CC)S(=O)(=O)CC2", "outcome": "inactive"}
{"smiles": "CC(C)(CNCc1cccc(Oc2ccccc2)c1)c1nc(-c2ccc(Cl)c(O)c2)c(-c2ccnc(N)n2)[nH]1", "outcome": "inactive"}
{"smiles": "O=C(Nc1cccc(CN2CCCN(Cc3ccc(O)cc3)CC2)c1)c1cc2ccccc2s1", "outcome": "inactive"}
{"smiles": "Cc1nc(-c2cccc(Nc3nccc(NCC(O)c4ccccc4C(F)(F)F)n3)c2)cs1", "note": "(stereo not drawn)", "outcome": "inactive"}
{"smiles": "O=C(CCc1ccccc1)N[C@H](Cc1c[nH]c2ccccc12)C(=O)N1CCC(NCc2ccc3c(c2)Cc2ccccc2-3)CC1", "outcome": "inactive"}
{"smiles": "Cc1nn(CC(C)C)c2sc(C(=O)N3CCN(S(=O)(=O)c4ccc(C#N)cc4)CC3)cc12", "outcome": "inactive"}
{"smiles": "Cc1cnc(C(=O)Nc2ccc3c(c2)CCCN(Cc2c[nH]c4cnccc24)C3)cn1", "outcome": "inactive"}
{"smiles": "COc1ccc(-n2ccnc2SCC(=O)Nc2cc(C(F)(F)F)ccc2Cl)c(OC)c1", "outcome": "inactive"}
{"smiles": "CCCC(=O)Nc1ccc(OCCN(Cc2ccccc2OC(F)(F)F)c2ccc(C(F)(F)F)c(C#N)c2)cc1", "outcome": "inactive"}
